Measured values reported in PubChem BioAssay (EPA / NIEHS).
Active and inactive are the calls of the source. How the source made its calls: active means hit-call score of the fitted dose curve at least 0.9, where 1 is the maximum; inactive means score below 0.9.

Read-out: CFLAR gene, CFLAR (gene 8837)
Test: LTEA_HepaRG_CFLAR: Life Technologies and Expression Analysis (LTEA) Assay for CFLAR gene using HepaRG (AID 2283455)
Conditions: mRNA level, 48 h; actives raise or lower the signal
Experimental: LTEA_HepaRG is a cell based, multiplexed-readout assay that uses HepaRG, a human liver cell line, with measurements taken at 48 hours after chemical dosing on a 96-well plate.LTEA_HepaRG_CFLAR is one of 102 assay component(s) measured in the LTEA HepaRG cell culture assay. It is a marker of Cell proliferation, survival, death.Data from the assay component LTEA_HepaRG_CFLAR was analyzed into 1 endpoint. This assay endpoint, LTEA_HepaRG_CFLAR, was analyzed with bidirectional fitting relative to DMSO as the negative control and baseline of activity. Using a type of inducible reporter, measures of mRNA induction for gain or loss-of-signal activity can be used to understand regulation of transcription factor activity. To generalize the intended target to other relatable targets, this assay endpoint is annotated to the cell cycle intended target family, where the subfamily is Cell proliferation, survival, death.
A total of 1060 chemcials from the ToxCast library were tested in eight-point concentration-response experiments. Cell culture and cytotoxicity assays were conducted at Thermo Fisher Scientific's Custom Services facility (Madison, WI). A single lot of human HepaRG cells (Thermo Fisher Scientific, Frederick, MD) was used for the cell culture experiments. 96-well format collagen type I coated plates of human HepaRG cells were prepared using established methods. Briefly, cryopreserved HepaRG cells were thawed, plated at a density of approximately 100,000 cells/well in HepaRG Thaw, Plate, and General Purpose media (HPRG770, Thermo Fisher Scientific), and incubated for 48 hours. 0.5% DMSO was selected as vehicle control to balance the requisite need of DMSO in HepaRG cultures to maintain differentiation (for example, baseline metabolism, proportions of hepatocytes vs. cholangiocytes), while enabling further hepatic receptor pathway activation (for example, PXR and CAR) in response to chemical exposure. 48 hours after plating, the culture medium was replaced with HepaRG Serum-Free Incudtion Media. Cells were exposed to each test chemical in duplicate and maintained in CO2 incubators for another 48 hours. Chemical plates were thawed to room temperature and 200x concentrations of treatment groups were prepared. 8-point conentration-reponse curves were made with the highest exposure at 100 uM, followed by half-log dilutions, all in 0.5% DMSO. Each test plate contained variouse controls, induction positive controls (1mM phenobarbital), cytotoxicity positive controls ([…] aflatoxin B1), vehicle controls (0.5% DMSO), and total lysis controls (0.5% DMSO). Cell morphology images were taken using an Essen IncuCyte FLR automated microscope, with six 96-well plates imaged in about 24 minutes. Images were captured and exported and JPEG files. Spent culture media was transfered to black-well plates for the LDH assay, and remaining media was sorted at -80 C for later use. Cells were treated with RLT buffer and frozen until shipped for gene expression analysis. Total RNA was isolated from the cell suspension in 75 uL of Buffer RLT (Qiagen, Germantown, MD 20874) by Quintiles/Expression Analysis (Durham, NC) using a custom isolation procedure. Total RNA from each plate well was transferred to a preamplification plate. Fluidigm's 96.96 Dynamic ArrayTM (Fluidigm, Amsterdam, the Netherlands) technology was used for gene expression analyses by quantitative reverse transcription polymerase chain reaction (qRT-PCR, performed by Quintiles/Expression Analysis, Durham, NC)89. Standard TaqManTM Assays (Applied Biosystems/ThermoFisher Scientific, Foster City, CA) were used to assess the expression of 93 genes selected based on their selectivity and sensitivity to important hepatic receptors known to be modulated by environmental chemicals; importance in human hepatocyte functionality; and hepatotoxicity. […]

outcome, inactive:
CC(C)CCO
COc1ccc(/C=C/S(=O)(=O)NC(=O)c2ccc(C)cc2Cl)cc1
COCCOCCOCCOC
O=C(O)c1cccc(N(Cc2cccnc2)c2ccc(OC(F)F)c(OC(F)F)c2)c1
C1=CCCC=CCCC=CCC1
CCCCC(CC)COC(=O)c1ccc(C(=O)OCC(CC)CCCC)cc1 (stereo not given)
CCOC(=O)CC(CC(=O)OCC)(OC(C)=O)C(=O)OCC
C1N2CN3CN1CN(C2)C3
Cc1ccc(O)cc1
CC(=O)OC[C@H]1O[C@@](COC(C)=O)(O[C@H]2O[C@H](COC(C)=O)[C@@H](OC(C)=O)[C@H](OC(C)=O)[C@H]2OC(C)=O)[C@@H](OC(C)=O)[C@@H]1OC(C)=O
O=C1OC(=O)C2C3C=CC(C3)C12 (stereo not given)
CCOC(=O)c1ccc(C2CCC(NC[C@H](O)COc3ccc(O)c(NS(C)(=O)=O)c3)CC2)cc1 (stereo not given in full)
Cc1c(-c2cccnc2)c2ccccc2n1CCCCC(=O)O
O=C1CCC(N2C(=O)c3ccccc3C2=O)C(=O)N1 (stereo not given)
O=c1[nH]c2ccc(S(=O)CCN3CCC(Cc4ccc(F)cc4)CC3)cc2o1 (stereo not given)
CCCCCCc1ccc(O)cc1O
CCCCCCCCCCCCc1ccccc1
CCC(C)(C)C(=O)O[C@H]1C[C@@H](C)C=C2C=C[C@H](C)[C@H](CC[C@@H]3C[C@@H](O)CC(=O)O3)[C@H]21
COc1ccc(-n2nc(C(F)F)cc2-c2ccc(S(C)=O)cc2)cc1 (stereo not given)
CC/C(=C\C(=N/O)C(N)=O)C(C)[N+](=O)[O-] (stereo not given)
O=C(NS(=O)(=O)/C=C/c1ccccc1)c1ccc(F)cc1Cl
Nc1ccc(Nc2ccccc2)cc1
Cn1cnc([N+](=O)[O-])c1Sc1ncnc2nc[nH]c12
O=C(O)c1cccc(Oc2ccccc2)c1
CCOCCOCCOCCO
CCOC(=O)COc1ccc2c(c1)CC(NCC(O)c1cccc(Cl)c1)CC2 (stereo not given)
CC(=O)OCCC(C)C
O=C(O)c1cc(N=Nc2ccc(S(=O)(=O)Nc3ccccn3)cc2)ccc1O
Fc1ccccc1[C@@H](F)COC1CCC(Nc2ncnc3[nH]ncc23)CC1 (stereo not given in full)
O=C(O)CC(O)C(=O)O (stereo not given)
CC(C)=CCC/C(C)=C/CO
COC(=O)CC(=O)OC
CC(C)=CCC/C(C)=C\CO
CN(C)c1ccc(Cc2ccc(N(C)C)cc2)cc1
O=C(OC[C@H]1O[C@@H](OC(=O)c2cc(O)c(O)c(OC(=O)c3cc(O)c(O)c(O)c3)c2)[C@H](OC(=O)c2cc(O)c(O)c(OC(=O)c3cc(O)c(O)c(O)c3)c2)[C@@H](OC(=O)c2cc(O)c(O)c(OC(=O)c3cc(O)c(O)c(O)c3)c2)[C@@H]1OC(=O)c1cc(O)c(O)c(OC(=O)c2cc(O)c(O)c(O)c2)c1)c1cc(O)c(O)c(OC(=O)c2cc(O)c(O)c(O)c2)c1
CC(C)(O)c1coc(S(=O)(=O)NC(=O)Nc2c3c(cc4c2CCC4)CCC3)c1
Cn1c(=O)c2c(ncn2C)n(C)c1=O
CNS(=O)(=O)c1cc(C(=O)N2CCC(CCN3C4CCC3CC(n3c(C)nc5ccccc53)C4)(c3cccc(F)c3)CC2)c(Cl)cc1F (stereo not given)

AC50, active:
COCCOc1cc2cc(C(=O)NC3CCN(C(C)C)CC3)n(CC(=O)Nc3ccc(Cl)cn3)c2cn1 31.4 µM
CCCN(C1CCN(C(=O)C2CCNCC2)CC1)[C@@H]1CCc2ccc(OC)cc2C1 50 µM
